From PubChem BioAssay
Where “and” joins values, the source holds several entries; their conditions need not be identical. Identical values can stand only once. For some assays here: Potency and affinity values are given separately. Calls of active or inactive are those of the source. Unless noted, no rule for the calls is given here.

Legend:
[1] = compounds altering viability of human ES cells (AID 493140); conditions: human embryonic stem cell survival screen; stronger effect = higher value;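 also: cells exposed to compounds for four days before counting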
[2] = signal quenchers or enhancers, Cy5 substrate/SSB – biochemical, NIH Clinical Collection, E. coli SSB, artefact control for HCV NS3 helicase inhibitor project (AID 743268); conditions: Cy5-oligo bound E. coli SSB, fluorescence interference
[3] = tested on: Hepatitis C virus NS3 helicase; assay: blockers of NS3h binding to DNA – biochemical, fluorescence polarization, NIH Clinical Collection, primary screen (AID 743270); conditions: NS3 helicase binding to Cy5-dT15 DNA, stronger effect = higher value, concentration not given here
[4] = molecular target: Single-stranded DNA-binding protein (Escherichia coli (strain K12)) (UniProt P0AGE0); assay: SSB-ssDNA binding inhibitors – biochemical, fluorescence polarization, NIH Clinical Collection, counter-screen for HCV NS3 helicase inhibitor project (AID 743271; in the data active = inhibition above about 28%); conditions: E. coli SSB-DNA binding, stronger effect = higher value, concentration not given here
[5] = compounds distorting NS3 helicase fluorescence signal – biochemical, NIH Clinical Collection, artefact control for HCV NS3 helicase inhibitor project (AID 743272); conditions: fluorescence interference counterscreen, HCV NS3 helicase assay; stronger effect = lower value;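 also: HCV NS3 helicase with a Cy5 labelled single stranded DNA probe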
[6] = modulation of C. elegans fzo-1 (AID 1259413);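 also: fzo-1 mutant C. elegans worms in liquid wells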; conditions: C. elegans fzo-1 modulator screen, mean read-out; stronger effect = higher value
[7] = blockers of cellular phospholipid synthesis – cell-based, LOPAC library, screen 4, primary screen (AID 1347384); conditions: animal cells, phospholipid biosynthesis inhibition screen; at 10 µM
F380Y/beta1 = assay: BK channel mutant inhibitors and activators – cell-based, U2OS BacMam, thallium flux, beta subunits, selectivity assay, profiling panel (AID 1259406;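 active = thallium flux through the channel raised or lowered by more than 3 SD from vehicle-only wells, actives on both sides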;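 also: initial slope of Thallos dye fluorescence rise after thallium is added; log ratio against the mean of 0.3% DMSO vehicle wells on the same plate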); conditions: U2OS BacMam BK variants, at 30 µM
F380Y/beta4 = assay: as above; conditions: U2OS BacMam BK variants, at 30 µM
R275C/beta4 = assay: as above; conditions: U2OS BacMam BK variants, at 30 µM
R275C/Slo1WT/beta2 = assay: as above; conditions: U2OS BacMam BK variants, at 30 µM
[8] = blockers of polyQ-driven CASP3 activation – cell-based (AID 1583); conditions: polyglutamine-induced caspase-3 activation, cell assay; stronger effect = higher value;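 tested at 10 µM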
[9] = yeast 75Q aggregation reduction – 75Q-TubU reporter (AID 1593); conditions: Yeast 75Q polyglutamine aggregation reporter
[10] = restoration of touch response, mutant HTT neurons – whole organism, C. elegans mechanosensory neurons, N-terminal huntingtin (AID 1599); conditions: C. elegans polyQ-huntingtin mechanosensory neurons, stronger effect = higher value
[11] = blockers of cytochrome c efflux from mitochondria – biochemical, purified mitochondria (AID 1603); conditions: stronger effect = lower value;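 also: mouse liver mitochondria challenged with calcium chloride; signal normalized to the plate average as 100%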
[12] = polyglutamine aggregate formation blockers (AID 1604); conditions: polyglutamine-induced protein aggregation inhibition assay; stronger effect = higher value; tested at 2.5 µM
[13] = glutamate transport activators, MN-1 cells, MN-1 cell line (AID 1612); conditions: MN-1 motor neuron cells, stronger effect = higher value;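 also: tested at 1 µM final; 0% = mean of DMSO vehicle wells on each plate; positive means more glutamate uptake than control and negative means less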
[14] = 75Q-TubH aggregate inhibition, S. cerevisiae, yeast (AID 1616); conditions: S. cerevisiae 75Q-TubH polyglutamine aggregation suppression; stronger effect = higher value
[15] = galactose survival enhancers in mitochondrial complex I cybrids – cell-based, galactose medium, ATP luminescence, primary screen (AID 1645843;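 active = z-score of at least 1.8 in each of two replicates, scored against plate mean and spread of sample wells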;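 also: positive z means more ATP and so rescue of galactose-driven cybrid death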); conditions: complex I mutant cybrid cells, 72 h, stronger effect = higher value
[16] = P. berghei load reduction in hepatocytes – cell-based, HepG2, luciferase luminescence, HepG2 viability, primary screen (AID 624349; in the data active = parasite load remaining mostly below about 12%, no sharp cut-off; inactive = mostly above about 10%;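 also: 100% = mean of DMSO negative control wells on the same plate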); conditions: P. berghei liver stage in HepG2, luciferase luminescence, concentration not given here; parasite load remaining: stronger effect = lower value; viability: measured here: HepG2 viability without parasites

With `COc1ccc([C@@H]2Sc3ccccc3N(CCN(C)C)C(=O)[C@@H]2OC(C)=O)cc1` the survival [1] was 19.4 (inactive), the fluorescence ratio [2] was 0.95 (inactive) and the inhibition [3] was -3.18% (inactive). The inhibition [4] was -2.76% (inactive), the fluorescence ratio [5] was 0.98 (inactive) and the mean signal [6] was 243 (inactive). The outcome [7] was “inactive”, the log fold change Tl+ flux (F380Y/beta1) was 0.0592 (inactive) and the log fold change Tl+ flux (F380Y/beta4) was 0.0311 (inactive). The log fold change Tl+ flux (R275C/beta4) was 0.104 (inactive) and the log fold change Tl+ flux (R275C/Slo1WT/beta2) was 0.0487 (inactive).
`Cn1c(=O)c2[nH]cnc2n(C)c1=O` showed an inhibition [8] of 9.69%, a score [9] of 1.11 and a rescue above control [10] of 1.91. The cytochrome c release ratio [11] was 0.95, the inhibition of aggregation [12] was 68.2% and the glutamate uptake change [13] was -19.2%. For the same compound, the aggregation suppression score [14] was 0.779, the survival [1] was 4.08 (inactive) and 2.17 (inactive) and the inhibition [3] was 0.45% (inactive). For the same compound, the inhibition [4] was -2.76% (inactive), the fluorescence ratio [5] was 1 (inactive) and the mean signal [6] was 256 (inactive). For the same compound, the outcome [7] was “inactive”, the z-score [15] was 0.425 (inactive) and 0.475 (inactive) and 0.2 (inactive) and the log fold change Tl+ flux (F380Y/beta1) was 0.00494 (inactive). The log fold change Tl+ flux (F380Y/beta4) was -0.00644 (inactive), the log fold change Tl+ flux (R275C/beta4) was 0.0294 (inactive) and the log fold change Tl+ flux (R275C/Slo1WT/beta2) was 0.0554 (inactive).
In the case of `CCOc1ccc2ccccc2c1C(=O)N[C@@H]1C(=O)N2[C@@H]1SC(C)(C)[C@@H]2C(=O)O`, the survival [1] is reported as 3.33 (inactive), the parasite load remaining [16] is reported as 85.4% (inactive) and 87.9% (inactive) and the viability [16] is reported as 103% and 91.5%. For the same compound, the fluorescence ratio [2] was 1.06 (inactive), the inhibition [3] was -10.4% (inactive) and the inhibition [4] was -6.58% (inactive). The fluorescence ratio [5] was 0.98 (inactive), the mean signal [6] was 253 (inactive) and the z-score [15] was 0.835 (inactive). For the same compound, the log fold change Tl+ flux (F380Y/beta1) was -0.0293 (inactive), the log fold change Tl+ flux (F380Y/beta4) was -0.0322 (inactive) and the log fold change Tl+ flux (R275C/beta4) was -0.041 (inactive). For the same compound, the log fold change Tl+ flux (R275C/Slo1WT/beta2) was 0.0157 (inactive).
With `O=C1[C@H](CC[C@H](O)c2ccc(F)cc2)[C@@H](c2ccc(O)cc2)N1c1ccc(F)cc1` the parasite load remaining [16] was 62.8% (inactive), the viability [16] was 65.3% and the fluorescence ratio [2] was 0.97 (inactive). For the same compound, the inhibition [3] was 2.77% (inactive), the inhibition [4] was 3.75% (inactive) and the fluorescence ratio [5] was 0.95 (inactive). For the same compound, the mean signal [6] was 228 (inactive), the log fold change Tl+ flux (F380Y/beta1) was 0.33 (active) and the log fold change Tl+ flux (F380Y/beta4) was 0.106 (active). The log fold change Tl+ flux (R275C/beta4) was 0.207 (active) and the log fold change Tl+ flux (R275C/Slo1WT/beta2) was 0.0256 (inactive).
For `Nc1nc2ncc(CNc3ccc(C(=O)N[C@@H](CCC(=O)O)C(=O)O)cc3)nc2c(=O)[nH]1`, the inhibition [8] was 15.9%, the score [9] was 1.02 and the rescue above control [10] was -0.86. The cytochrome c release ratio [11] was 1.08, the inhibition of aggregation [12] was 77.8% and the glutamate uptake change [13] was 0.74%. The aggregation suppression score [14] was 1.14, the fluorescence ratio [2] was 0.95 (inactive) and the inhibition [3] was -2.27% (inactive). The inhibition [4] was 11% (inactive), the fluorescence ratio [5] was 0.92 (inactive) and the mean signal [6] was 246 (inactive). For the same compound, the z-score [15] was -0.64 (inactive), the log fold change Tl+ flux (F380Y/beta1) was -0.0026 (inactive) and the log fold change Tl+ flux (F380Y/beta4) was 0.025 (inactive). The log fold change Tl+ flux (R275C/beta4) was -0.0613 (inactive) and the log fold change Tl+ flux (R275C/Slo1WT/beta2) was -0.0318 (inactive).
In the case of `C[C@H]1C[C@@H]2[C@H]([C@@H](O)C[C@@]3(C)[C@H]2CC[C@]3(O)C(=O)CO)[C@@]2(C)C=CC(=O)C=C12`, the survival [1] is reported as 11.9 (inactive), the fluorescence ratio [2] is reported as 1.07 (inactive) and the inhibition [3] is reported as -1.36% (inactive). The inhibition [4] was 1.81% (inactive), the fluorescence ratio [5] was 1.04 (inactive) and the mean signal [6] was 290 (inactive). For the same compound, the z-score [15] was -0.075 (inactive) and 0.335 (inactive), the log fold change Tl+ flux (F380Y/beta1) was 0.0255 (inactive) and the log fold change Tl+ flux (F380Y/beta4) was -0.0167 (inactive). For the same compound, the log fold change Tl+ flux (R275C/beta4) was -0.00754 (inactive) and the log fold change Tl+ flux (R275C/Slo1WT/beta2) was 0.0152 (inactive).
In the case of `c1ccc(-c2ccc(C(c3ccccc3)n3ccnc3)cc2)cc1` (configuration not stated), the fluorescence ratio [2] is reported as 1.01 (inactive), the inhibition [3] is reported as 12.3% (inactive) and the inhibition [4] is reported as 8.37% (inactive). The fluorescence ratio [5] was 1.04 (inactive), the mean signal [6] was 204 (inactive) and the z-score [15] was -1.87 (inactive) and -2.02 (inactive). The log fold change Tl+ flux (F380Y/beta1) was 0.00744 (inactive), the log fold change Tl+ flux (F380Y/beta4) was 0.00227 (inactive) and the log fold change Tl+ flux (R275C/beta4) was -0.0228 (inactive). The log fold change Tl+ flux (R275C/Slo1WT/beta2) was -0.0124 (inactive).
`CCCN(CCC)S(=O)(=O)c1ccc(C(=O)O)cc1` showed an inhibition [8] of 2.2%, a score [9] of 0.68 and a rescue above control [10] of 9.13. The cytochrome c release ratio [11] was 1.07, the inhibition of aggregation [12] was 52.4% and the glutamate uptake change [13] was -14.7%. For the same compound, the aggregation suppression score [14] was 0.579, the survival [1] was 6.25 (inactive) and the fluorescence ratio [2] was 1.02 (inactive). The inhibition [3] was -3.18% (inactive), the inhibition [4] was -0.48% (inactive) and the fluorescence ratio [5] was 0.94 (inactive). For the same compound, the mean signal [6] was 252 (inactive), the z-score [15] was 0.145 (inactive) and the log fold change Tl+ flux (F380Y/beta1) was -0.02 (inactive). The log fold change Tl+ flux (F380Y/beta4) was -0.0299 (inactive), the log fold change Tl+ flux (R275C/beta4) was -0.0261 (inactive) and the log fold change Tl+ flux (R275C/Slo1WT/beta2) was 0.0366 (inactive).
Compound `COc1ccc2cc(CCC(C)=O)ccc2c1` has an inhibition [8] of 10.1%, a score [9] of 0.11 and a cytochrome c release ratio [11] of 0.7. It also gave an inhibition of aggregation [12] of 91.3%, a glutamate uptake change [13] of 13.8% and an aggregation suppression score [14] of 0.329. For the same compound, the survival [1] was 4.83 (inactive), the fluorescence ratio [2] was 0.1 (active) and the inhibition [3] was -1.36% (inactive). For the same compound, the inhibition [4] was 1.05% (inactive), the fluorescence ratio [5] was 0.99 (inactive) and the mean signal [6] was 213 (inactive). The z-score [15] was 0.395 (inactive) and 0.51 (inactive), the log fold change Tl+ flux (F380Y/beta1) was -0.0534 (inactive) and the log fold change Tl+ flux (F380Y/beta4) was -0.162 (active). The log fold change Tl+ flux (R275C/beta4) was -0.216 (active) and the log fold change Tl+ flux (R275C/Slo1WT/beta2) was -0.0751 (inactive).
For `CC1=C(C(=O)O)N2C(=O)[C@@H](NC(=O)[C@H](N)c3ccccc3)[C@H]2SC1`, the survival [1] was 10.4 (inactive), the parasite load remaining [16] was 125% (inactive) and 69.1% (inactive) and 137% (inactive) and the viability [16] was 119% and 79.9% and 115%. For the same compound, the fluorescence ratio [2] was 1.01 (inactive), the inhibition [3] was 8.32% (inactive) and the inhibition [4] was 8.37% (inactive). For the same compound, the fluorescence ratio [5] was 0.97 (inactive), the mean signal [6] was 265 (inactive) and the log fold change Tl+ flux (F380Y/beta1) was -0.0395 (inactive). The log fold change Tl+ flux (F380Y/beta4) was -0.0677 (inactive), the log fold change Tl+ flux (R275C/beta4) was -0.0153 (inactive) and the log fold change Tl+ flux (R275C/Slo1WT/beta2) was -0.0484 (inactive).
For `C[C@]12CCC(=O)C=C1CC[C@@H]1[C@@H]2C(=O)C[C@@]2(C)[C@H]1CC[C@]2(O)C(=O)CO`, the survival [1] was 29.6 (inactive), the parasite load remaining [16] was 29.2% (inactive) and 101% (inactive) and 66.2% (inactive) and the viability [16] was 48% and 86.7% and 71%. The fluorescence ratio [2] was 0.97 (inactive), the inhibition [3] was -1.97% (inactive) and the inhibition [4] was 2.76% (inactive). The fluorescence ratio [5] was 0.97 (inactive), the mean signal [6] was 220 (inactive) and the outcome [7] was “inactive”. The z-score [15] was 0.195 (inactive), the log fold change Tl+ flux (F380Y/beta1) was -0.034 (inactive) and the log fold change Tl+ flux (F380Y/beta4) was -0.00179 (inactive). The log fold change Tl+ flux (R275C/beta4) was 0.0193 (inactive) and the log fold change Tl+ flux (R275C/Slo1WT/beta2) was 0.0155 (inactive).
